According to article PMC4336329 (PLoS ONE, 2015):
Out of some 310,000 compounds screened, about 2,200 (0.71%) showed an effect of 50% or more. Effects have a minus sign here. For the sample, strong results were picked, then their nearest neighbours and some compounds at random.

What follows are molecules tested against human ether-à-go-go-related gene (hERG) potassium channel (human, UniProt Q12809) (assay: primary screen, population patch clamp on CHO cells stably expressing hERG; higher = less effect of the substance).
Chain of human ether-à-go-go-related gene (hERG) potassium channel (Q12809 whole entry, looked up): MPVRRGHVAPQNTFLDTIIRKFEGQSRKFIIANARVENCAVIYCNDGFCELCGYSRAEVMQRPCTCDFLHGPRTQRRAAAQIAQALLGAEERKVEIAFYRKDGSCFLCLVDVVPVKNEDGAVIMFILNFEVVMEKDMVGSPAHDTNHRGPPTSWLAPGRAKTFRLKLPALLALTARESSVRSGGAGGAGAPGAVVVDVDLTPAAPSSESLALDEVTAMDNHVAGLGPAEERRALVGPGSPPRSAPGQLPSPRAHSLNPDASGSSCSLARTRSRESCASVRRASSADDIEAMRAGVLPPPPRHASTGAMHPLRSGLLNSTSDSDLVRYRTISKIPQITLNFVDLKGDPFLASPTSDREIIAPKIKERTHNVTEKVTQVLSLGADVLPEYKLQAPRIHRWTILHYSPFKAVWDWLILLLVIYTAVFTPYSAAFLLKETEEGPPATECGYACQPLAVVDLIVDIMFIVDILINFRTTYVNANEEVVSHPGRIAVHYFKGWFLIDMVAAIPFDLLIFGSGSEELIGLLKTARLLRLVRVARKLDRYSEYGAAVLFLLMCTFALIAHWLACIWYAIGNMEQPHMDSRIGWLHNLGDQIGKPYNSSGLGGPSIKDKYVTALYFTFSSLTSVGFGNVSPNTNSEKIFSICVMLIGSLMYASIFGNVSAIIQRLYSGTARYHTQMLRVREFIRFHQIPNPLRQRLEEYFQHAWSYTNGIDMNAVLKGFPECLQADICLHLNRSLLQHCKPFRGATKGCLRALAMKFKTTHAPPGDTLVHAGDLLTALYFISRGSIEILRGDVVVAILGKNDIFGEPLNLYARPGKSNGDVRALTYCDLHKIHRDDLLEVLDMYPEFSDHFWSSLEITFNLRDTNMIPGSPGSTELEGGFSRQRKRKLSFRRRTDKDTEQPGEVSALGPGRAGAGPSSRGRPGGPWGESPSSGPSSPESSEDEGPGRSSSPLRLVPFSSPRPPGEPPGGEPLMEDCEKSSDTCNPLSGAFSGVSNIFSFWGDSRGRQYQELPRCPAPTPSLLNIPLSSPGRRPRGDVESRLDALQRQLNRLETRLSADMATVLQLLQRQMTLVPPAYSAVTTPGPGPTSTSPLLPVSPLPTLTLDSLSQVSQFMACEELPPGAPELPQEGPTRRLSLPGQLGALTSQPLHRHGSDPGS

SMILES	hERG current change (%, negative = inhibition) at 1uM
O=C(CSc1nnnn1-c1ccccc1)NCC1(N2CCCCC2)CCCCC1	-23.9%
CC1CCN(CCc2nc3cc(NS(=O)(=O)c4ccccc4)ccc3n2C)CC1	-53.3%
O=C(N/N=C/c1cc2c(cc1[N+](=O)[O-])OCO2)c1ccccn1	10.1%
Cc1ccc(-c2nc(N3CCN(C)CC3)c3ccccc3n2)cc1.Cl	3.62%
CC(OC(=O)c1cccs1)C(=O)NC1CC1 (stereo not shown)	7.03%
O=C1c2[nH]nc(-c3ccccc3O)c2C(c2ccc(F)cc2)N1Cc1ccco1 (stereo not shown)	13.1%
O=C(c1ccccc1)c1ccc2c(c1)OCCOCCOCCO2	8.88%
COP(=O)(CC(=O)c1ccccc1)CC(=O)c1ccccc1	8.51%
CCc1ccc(N(CC(=O)Nc2ccccc2C(=O)N2CCOCC2)S(C)(=O)=O)cc1	8.28%
CSc1ccc(C(=O)C2CCCN(Cc3cnc(SC)nc3)C2)cc1 (stereo not shown)	-33.7%
O=C(NCc1ccncc1)c1nc(-c2cccs2)no1	-0.652%
Cc1cc(C)c2c(CN3CCN(Cc4ccc5c(c4)OCO5)CC3)cc(=O)oc2c1C	2.67%
COCCN(CC1CCCN(C2Cc3ccccc3C2)C1)C(=O)CSC (stereo not shown)	7.99%
Cc1ccc(Cn2c(N3CCCCCC3)nc3c2c(=O)[nH]c(=O)n3C)cc1	2.45%
COc1ccccc1NC(=O)Nc1ccc(N2CCOCC2)cc1	10.4%
OCC1(CCc2ccccc2)CCN(Cc2cc(F)ccc2-n2cccn2)CC1	-85.3%
CCCN1C2CCCC1CC(NC(=S)Nc1cccc(C)c1)C2 (stereo not shown)	-12.7%
CC(=O)Nc1ccc(OS(=O)(=O)c2cc(Cl)ccc2C)cc1	13.6%
O=C(Nc1cccc(F)c1)Nc1ccccn1	16%
CC(NC(=O)C(=O)NCCN1CCN(C(=O)c2ccc([N+](=O)[O-])cc2)CC1)c1ccccc1 (stereo not shown)	-67.8%
CN(C)CCCN(C(=O)c1ccco1)c1nc2c(F)cccc2s1.Cl	-62.9%

SMILES	hERG current change (%, negative = inhibition) at 1uM
O=C(O)C(=O)O.c1ccc(-c2ccccc2OCCN2CCCCC2)cc1	-4.98%
CCOC(=O)CSc1nc2ccccc2c(=O)n1CC	-1.18%
Cc1cc(C)nc(SCc2nnc(SCc3ccc([N+](=O)[O-])cc3)n2Cc2ccco2)n1	-57.5%
CCCCn1c(SCC(=O)Nc2cccc(C)n2)nnc1-c1ccco1	-78%
COc1cc(/C=C2/SC(=S)N(CC(=O)O)C2=O)ccc1OC(=O)c1ccco1	7.62%
COc1ccc(C(CNC(=O)COc2ccccc2)N2CCCCC2)cc1 (stereo not shown)	-4.21%
CCOc1ccc(C(=O)Nc2c(C(=O)N3CCC(N4CCCCC4)CC3)oc3ccccc23)cc1	-82%
Cl.OCCN1CCN(CCOc2ccccc2-c2ccccc2)CC1	6.46%
Cc1cccc(-n2c(/C=C/c3ccc([N+](=O)[O-])o3)nc3ccccc3c2=O)c1	2.06%
CN(C)c1ccc(/C=C/C(=O)c2ccccc2)cc1[N+](=O)[O-]	-0.74%
COc1ccc(S(=O)(=O)NCC(c2cccnc2)N2CCN(c3ccccc3)CC2)cc1C (stereo not shown)	-1.72%
CCCSc1nc(C)c(C(C)=O)cc1C#N	7.88%
O=C(O)c1cc2ccccc2cc1Nc1ccccc1	6.84%
COc1ccc(CN(CC(=O)NC2CCCCC2)C(=O)CCCC(=O)Nc2ccccn2)cc1	9.4%
CCCCCCn1c(SCC(C)C)nc2c1c(=O)[nH]c(=O)n2C	10.1%
OCC1(CCc2ccccc2)CCCN(CCCc2ccccc2)C1 (stereo not shown)	-57.6%
C=C(C)CN1C(=O)c2ccccc2C1=O	4.89%
Cc1cccc(CN2C[C@]34C=C[C@@H](C[C@@H]3S2(=O)=O)O4)c1	10.3%
Cl.c1ccc2c(Nc3ccc4c(c3)OCCO4)c3c(nc2c1)CCC3	-13.9%
COc1cc(/C=N/Nc2nc3ccccc3[nH]2)cc(Br)c1OCC(=O)N(C)C	0.153%
CCC(=O)c1ccc(OCC(O)Cn2nc(C)c(Br)c2C)cc1 (stereo not shown)	-100%

SMILES	hERG current change (%, negative = inhibition) at 1uM
CCOCCCn1c(=N)c(C(N)=S)cc2c(=O)n3cccc(C)c3nc21	-85.5%
O=C(CCN1C(=O)C2C3CCC(C3)C2C1=O)Nc1cccc(Cl)c1 (stereo not shown)	4.67%
Cc1cccc(C(=O)Nc2cccc3cccnc23)c1	17.4%
CCN(Cc1ccncc1)C(=O)c1cc(COc2c(C)cccc2C)on1	-63.1%
Cc1ccc(OCC(=O)Nc2cc(-c3nn4c(C)nnc4s3)ccc2C)cc1	-2.75%
CN1C(CC(O)c2ccccc2)CCCC1CC(O)c1ccccc1.Cl (stereo not shown)	-46.3%
Cc1ccc(S(=O)(=O)N2CCN(CC(=O)N/N=C\c3ccncc3)CC2)cc1	-26.2%
COc1ccc(C[C@H]2CN3C(=NC[C@H]3C)N2CCNC(=O)c2ccc(C)c(Br)c2)cc1	-70.9%
Cc1cccc(C2c3[nH]c4ccccc4c3CCN2C(=O)c2cc(CC(C)C)nc(C)n2)n1 (stereo not shown)	14%
O=C(c1ccccc1)c1ccc(OCC(O)CN2CCN(S(=O)(=O)N3CCCCC3)CC2)cc1 (stereo not shown)	-12.6%
COC(=O)C1=C(c2cc3ccccc3o2)C[C@@H]2CC[C@H]1N2C(=O)N1CCCC1	7.5%
CCCCN(C)CCN1C(=O)C2C(C(=O)Nc3ccc(Cl)cc3)C3C=CC2(O3)C1C(=O)NC1CCCCC1 (stereo not shown)	-60.5%
O=C(Cc1ccc(Cl)cc1)N1CCN(C(=O)c2ccco2)CC1	4.2%
O=C(CN1C(=O)/C(=C\c2ccccc2Cl)Oc2ccccc21)NCc1cccnc1	5.85%
COCc1[nH]nc2c1C(c1ccc(OC)c(OC)c1)C(C#N)=C(N)O2 (stereo not shown)	10.6%
CCCCCn1c(SCC(=O)OCC)nc2cc(C(=O)NCc3ccco3)ccc2c1=O	12.8%
CC(=O)c1c(C)[nH]c(C(=O)OCC(=O)Nc2ccc(Cl)c(S(=O)(=O)N(C)C)c2)c1C	-2.69%
COc1ccc(N2C(=O)C(Cl)=C(N3CCCC(C)C3)C2=O)cc1 (stereo not shown)	9.04%
COc1ccccc1S(=O)(=O)CC(O)COc1ccc(F)cc1Cl (stereo not shown)	12.6%
CCN1CCN(c2ncnc3scc(-c4ccc(C)cc4)c23)CC1	3.26%
Cc1ccc2c(c1)NC(=O)C(CC(=O)NCCCN1CCc3ccccc3C1)O2 (stereo not shown)	-58.5%

SMILES	hERG current change (%, negative = inhibition) at 1uM
c1ccc(CC(Nc2ccccn2)c2ccccc2)cc1 (stereo not shown)	-10.6%
COc1ccc(-n2c(NN)nc3sc4c(c3c2=O)CCCC4)cc1	-9.75%
NC(=O)c1ncn([C@@H]2O[C@H](CO)[C@@H](O)[C@H]2O)n1	25.8%
CCOC(=O)C1(CCOc2ccccc2)CCN(C(=O)CCSC)CC1	-11.3%
CC(=O)Nc1ccc(S(=O)(=O)N2CCC(n3cnc4cc(F)ccc43)CC2)cc1	-26.4%
Cc1c(CCOC(=O)c2ccccc2)sc[n+]1CC(=O)c1ccc(Br)cc1.[Br-]	-82.8%
O=C(NC1CCCCC1)c1ccccc1NC(=O)C1CC(=O)N(c2ccccc2)C1 (stereo not shown)	-64.3%
Cc1cccc(CN2CCN(Cc3cccc(-n4cccn4)c3)CC2CCO)n1 (stereo not shown)	-13.6%
CC1(c2ccc(OC(F)F)cc2)NC(=O)N(CC(=O)Nc2ccc(F)cc2)C1=O (stereo not shown)	-15.6%
OC1CCC(NC(=S)Nc2ccc(SC(F)F)cc2)CC1 (stereo not shown)	6.06%
Cc1ccc(C)n1-c1ccc(C(=O)Nc2ccccc2F)cc1	10.7%
COc1c(C)cc(Br)cc1C(=O)Nc1cccc(-c2nc3ncccc3o2)c1	-7.42%
Cc1ccc(CNC(=O)CSc2nc3c(sc4ccccc43)c(=O)n2CCCN2CCCC2)cc1	-57.9%
Cc1ccc(/C=C2/C(=O)NC(=O)N(CCc3ccc(F)cc3)C2=O)o1	2.54%
O=C(CNC(=S)N(CCCN1CCOCC1)Cc1cccs1)NCCCN1CCOCC1	16.3%
CCN(CC)CCNC(=O)c1cn(CC)c2ccc(S(=O)(=O)N(C)C3CCCCC3)cc2c1=O	9.42%
O=C(c1cc(-c2ccncc2)nc2ccccc12)N1CCN(c2ccccn2)CC1	-64%
Cn1c(=O)c2c(nc(N3CCCC3)n2C)n(C)c1=O	12.6%
O=C(CCCC(=O)OCC(=O)c1ccc(F)cc1)Nc1cc(C(F)(F)F)ccc1Cl	12%
